# Most compounds without a hit are left out; they make up all but 11% or so of the library.
# BAZ2B inh: inhibitors of human BAZ2B bromodomain. Q9UIF8. AlphaScreen BAZ2B-H3K14Ac peptide displacement. Potency, µM (series often up to 114 µM), for the others: at the highest dose activity change, negative = inhibition, usual class: inhibitors. actives 4.4% (n = 360,000). AID 504333; further: on the % scale 0 is the no-effect control and ±100 the full control effect; nearly all actives have a fitted effect of over 60% in size
#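 AlphaScreen luminescence quantifies BAZ2B engagement of H3K14Ac peptide; the protein and biotinylated peptide are both at 50 nM final, buffer PBS pH 7.4 with 0.01% Tween-20, all steps at room temperature.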
# HP1b binding inh: HP1-beta chromodomain-methylated histone interaction inhibition. AlphaScreen HP1-beta / biotin-H3K9me3 peptide binding. Potency, µM (doses to about 114 µM), for the others: at the top dose activity change, negative = inhibition, hits mostly inhibitors. actives 0.56% (n = 390,000). AID 540317; further: nearly all actives have a fitted effect of over 70% in size
# Target sequence (P83916 whole entry, looked up): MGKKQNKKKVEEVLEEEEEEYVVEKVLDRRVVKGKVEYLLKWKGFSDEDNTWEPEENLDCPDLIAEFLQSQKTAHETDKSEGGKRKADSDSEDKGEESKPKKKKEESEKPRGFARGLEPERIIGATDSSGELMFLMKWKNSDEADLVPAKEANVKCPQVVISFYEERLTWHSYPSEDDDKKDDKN
#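 HP1-beta protein (50 nM final) preincubated 30 min at room temperature with biotinylated H3(1-18)K9me3 peptide (50 nM) in PBS pH 7.4, 0.01% Tween-20, then compound added for 30 min. AlphaScreen streptavidin donor/nickel chelate acceptor beads (10 ug/mL final), 30 min dark, luminescence read.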
# G9a block: inhibitors of human histone lysine methyltransferase G9a; actives 8.8% (n = 350,000); AID 504332; Q96KQ7; Potency, µM (series often up to 102 µM), inactives show at the top dose activity, negative = inhibition, hits mostly inhibitors; G9a H3K9 monomethylation, AlphaScreen, 2 h; further: on the % scale 0 is the no-effect control and ±100 the full control effect; nearly all actives have a fitted effect of over 75% in size
#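 Step 1: enzyme (final 20 nM) with compound, 15 min RT. Step 2: substrate peptide 500 nM and SAM 20 uM, 2 h RT. Step 3: anti-H3K9me1 antibody and AlphaScreen beads, 10 min, then plate read.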
# PLK1 PBD inh: blocks phosphopeptide binding to human PLK1 polo-box domain. Plk1 PBD binding of FITC phosphopeptide, fluorescence polarization. Potency, µM, for inactives: max response, negative = inhibition, most hits filed as inhibitors. actives 2.8% (n = 360,000). AID 720504; further: series mostly up to about 57 µM; on the % scale 0 is the no-effect control and ±100 the full control effect; nearly all actives have a fitted effect of over 65% in size
# VDR inhibitor: blocks the human vitamin D receptor | P11473 | VDR-SRC2-3 peptide fluorescence polarization, 2 h | Potency, µM, for the others: max response, negative = inhibition, most hits filed as inhibitors | actives 0.93% (n = 400,000); further: on the % scale 0 is the no-effect control and ±100 the full control effect
# Target sequence (P11473 whole entry, looked up): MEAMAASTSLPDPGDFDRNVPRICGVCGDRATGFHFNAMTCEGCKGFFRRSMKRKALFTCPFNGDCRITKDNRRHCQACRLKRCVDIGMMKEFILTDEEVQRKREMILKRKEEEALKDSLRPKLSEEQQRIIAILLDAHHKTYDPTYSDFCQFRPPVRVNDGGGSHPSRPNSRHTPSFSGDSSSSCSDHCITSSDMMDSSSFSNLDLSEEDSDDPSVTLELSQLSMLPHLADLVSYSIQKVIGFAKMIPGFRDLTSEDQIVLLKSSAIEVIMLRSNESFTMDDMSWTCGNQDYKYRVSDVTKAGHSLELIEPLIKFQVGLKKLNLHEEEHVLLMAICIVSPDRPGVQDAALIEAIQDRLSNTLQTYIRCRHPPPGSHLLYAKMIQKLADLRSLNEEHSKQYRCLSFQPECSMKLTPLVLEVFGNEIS
#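 Two reagent solutions held at 4 deg C in the dark were dispensed, compounds pinned at 23 nl, and the mixture incubated 2 h at room temperature. Read-out: fluorescence polarization of VDR–SRC2-3 peptide binding.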
# JMJD2A Tudor inh: JMJD2A Tudor domain (human) inhibition; O75164; AID 504339; Potency, µM (titrated, usually from 114 µM), without a hit: top-dose activity change, negative = inhibition, hits mostly inhibitors; AlphaScreen JMJD2A-Tudor / H3K4me3 peptide binding; actives 4.4% (n = 390,000); further: on the % scale 0 is the no-effect control and ±100 the full control effect; nearly all actives have a fitted effect of over 50% in size
# * hit, by the source's call; ? = inconclusive; · = no result shown; ! = repeats disagree; [ ] = another dose, or the depositor's remark. The call rests on the fitted dose curve; in most records, active means well fitted curve in the direction sought with a large enough effect; inconclusive means small, poorly fitted or top-dose-only effect, or another doubt; inactive means no such curve, though single readings can be large; an effect the other way counts as inactive or inconclusive. Potency means the concentration at half of the fitted maximal effect.
SMILES,BAZ2B inh,HP1b binding inh,G9a block,PLK1 PBD inh,VDR inhibitor,JMJD2A Tudor inh
Cc1cccc(NCc2cc(Cl)ccc2O)n1,12.8%,21.3%,1.8%[59 µM],-6.1%,-4.3%,-4.7%
CC(=O)Nc1ccc(OCCOc2ccc(/C=C3\C(=N)N4N=C(C(C)C)SC4=NC3=O)cc2)cc1,-15.1%,50.5%,13.1%,?,-14.5%,-11.4%
CCCCNC(=O)C(NC(=O)c1cccc(C(F)(F)F)c1)C(=O)c1ccccc1 (stereo not drawn),·,·,·,-8.0%,·,·
O=C(Nc1ccnn1C1CCN(C2CCCCC2)CC1)c1ccccc1,3.1%,1.6%,18.0%,-18.2%,1.8%,2.7%
O=C(Cc1ccc2c(c1)CCCC2)Nc1ccccc1Br,-5.0%,-18.4%,44.7µM*,23.8µM*,-21.5%,25.4%
COc1cc(/C=C2/C(=O)NN(c3ccc(F)cc3)C2=O)cc(Cl)c1O,31.6µM*,?,28.2µM*,29.9µM*,?,31.6µM*
CC(=O)Nc1ccc(S(=O)(=O)Nc2nc3ccccc3nc2Nc2cccc(O)c2)cc1,-19.4%,26.3%,-5.3%,?,9.5%,4.6%
Cc1cc(C)c2sc(N(CCCN(C)C)C(=O)c3ccc(S(=O)(=O)N(C)C4CCCCC4)cc3)nc2c1,?,?,35.5µM*,4.5%,-13.5%,?
CN(CC(=O)Nc1ccccc1Br)CC(=O)NC(c1ccccc1)c1ccccc1,?,3.1%,-23.2%,-6.8%,-6.5%,-18.7%
CC1CCCC(n2c(=S)[nH]c3ccccc3c2=O)C1C (stereo not drawn),9.8%,19.4%,62.0%[59 µM],-2.3%,0.3%,-4.5%
Nc1ncnc2c1c(-c1ccc(Oc3ccccc3)cc1)cn2C1CCCC1,39.8µM*,?,14.1µM*,-2.9%,-17.0%,44.7µM*
O=C1OC(c2ccccc2)/C(=C(/O)c2ccc(Cl)cc2)C1=O (stereo not drawn),?,-5.6%,-3.9%[12.7 µM],-21.9%,44.7µM*,25.1µM*
CCOc1ccc(CNC(=O)C2CCN(c3nnc(C)c4c(C)n(-c5ccc(C)cc5)nc34)CC2)cc1,56.2µM*,26.2%,22.4µM*,-8.7%,-8.9%,?
Cc1cccc(NC(=O)CSCC(=O)OCc2ccccn2)c1,-1.1%,4.6%,-31.3%,-19.1%,10.0%,?
O=C(O)CN1C(=O)/C(=C\c2ccccc2OCc2ccc(Cl)cc2)SC1=S,?,-3.7%,2.4%[2.33 µM],29.9µM*,?,?
COc1cc(/C=C2\S/C(=N/S(=O)(=O)c3ccc(C)cc3)NC2=O)c([N+](=O)[O-])cc1OC,-37.4%,21.3%,?,-4.9%,-2.6%,6.3%
O=C(Cn1ncc2c1-c1ccccc1OC2)N1CCN(c2ccccc2F)CC1,-1.2%,31.0%,-2.6%[59 µM],·,-13.6%,-6.9%
O=C(c1ccccc1NS(=O)(=O)c1ccc([N+](=O)[O-])cc1[N+](=O)[O-])N1O[C@@H]2C=C[C@H]1C2,·,6.4%,·,?,44.7µM*,?
CCOc1nc(NC2CCCC2)nc(N2CCC(C)CC2)n1,-27.9%,18.9%,17.9%,18.9µM*,79.4µM*,4.8%
CC1CCN(S(=O)(=O)c2cc(C(=O)Nc3ccccn3)ccc2Br)CC1,-3.2%,19.8%,-22.0%,-0.3%,-15.9%,-26.2%
COc1ccc(S(=O)(=O)n2oc(=O)cc2-c2ccccc2)cc1,56.2µM*,13.3%,39.8µM*,-17.1%,-12.7%,-15.0%
CCN(CC(=O)NC(=O)NCc1ccccc1)Cc1ccccc1,5.5%,37.6%,·,1.9%,13.3%,6.8%
Cc1ccc(C(=O)Nc2sc(C)c(-c3ccccc3)c2C(N)=O)cc1[N+](=O)[O-],3.9%,-43.6%,39.8µM*,18.9µM*,-26.3%,?
CCCc1nn2c(=O)cc(COC(=O)c3ccc4c(c3)OCO4)nc2s1,-15.0%,-14.9%,0.7%[59 µM],·,4.8%,-21.3%
Cc1ccc(S(=O)(=O)NC(=O)Nc2cc(C(C)(C)C)on2)cc1,2.9%,19.1%,·,-2.9%,-1.8%,-2.2%
SMILES,BAZ2B inh,HP1b binding inh,G9a block,PLK1 PBD inh,VDR inhibitor,JMJD2A Tudor inh
Cn1c(=O)c2ncn(CC(=O)NC3CCCCCC3)c2n(C)c1=O,-3.6%,14.1%,14.1µM*,-2.6%,-10.6%,3.2%
S=C1NCCNC(=S)NCCOCCOCCOCCN1,14.0%,39.9%,25.1µM*,-0.2%,-2.1%,1.4%
CN(C)c1ccc(NC(=O)COC(=O)c2cc(Cl)ccc2[N+](=O)[O-])cc1,35.5µM*,50.1µM*,6.31µM*,-10.4%,?,25.1µM*
CCCCC(Sc1nc(N)c(NC(=O)c2ccc(OC)cc2)c(=O)[nH]1)C(=O)O (stereo not drawn),?,15.4%,-4.7%,-18.6%,-15.5%,-11.4%
COc1cccc(OC)c1OCCCOc1ccc(C)cc1Br,86.8%,120.6%,31.1%[59 µM],-0.6%,-10.6%,40.5%
NS(=O)(=O)c1ccc(CCNC(=O)COC(=O)CN2C(=O)C3CCCCC3C2=O)cc1 (stereo not drawn),-2.2%,17.4%,1.1%,-9.5%,?,-8.2%
Cc1ccc(C(=O)/C=C/c2cn(CC(O)CN3CCc4ccccc43)c3ccccc23)cc1 (stereo not drawn),?,-20.5%,12.6µM*,·,8.6%,25.1µM*
Cc1ccc(OCC(O)C(C)NC(C)C)c2c1CCC2 (stereo not drawn),·,·,34.7%[12.7 µM],·,·,·
CC(CN1CCCCC1)OC(=O)COc1ccc(Cl)cc1 (stereo not drawn),9.7%,17.5%,·,23.8µM*,?,?
COc1cc(/C=C2/C(=O)NN(c3ccc(Cl)cc3)C2=O)ccc1OC(=O)c1ccco1,?,-35.3%,?,2.67µM*,?,?
Cc1nc(CCNC(=O)CC2C(=O)NCCN2Cc2ccc(F)cc2)sc1C (stereo not drawn),-1.5%,24.7%,56.2µM*,-15.8%,-14.7%,-16.0%
COc1ccc(CNc2ncc(-c3ccc(F)cc3)n2C)c2ccccc12,50.1µM*,?,10µM*,6.5%,-11.7%,20µM*
O=C(Nc1ccc(N2CCN(C(=O)c3ccco3)CC2)cc1)c1cccnc1Cl,-0.9%,-2.6%,-12.9%,?,-9.6%,-16.5%
Cc1cc(Cl)c(OCCCN(C)C)c(Br)c1,-37.0%,?,11.2µM*,-1.9%,-5.0%,8.91µM*
COc1ccc(N2CCN(c3nc(-c4cccs4)nc4ccccc34)CC2)cc1,?,?,20µM*,-6.1%,-18.2%,?
CCOc1ccc(C(=O)Nc2cc(-c3nc4ccccc4[nH]3)ccc2Cl)cc1[N+](=O)[O-],-10.6%,-0.4%,?,0.0%,43.3%,79.4µM*
CC1CN(CC(O)COC(c2ccccc2)c2ccccc2)CC(C)O1 (stereo not drawn),56.2µM*,?,35.5µM*,-9.5%,?,0.891µM*
CCOc1ccc(N(CC(=O)N/N=C/c2ccc(OC(C)C)cc2)S(C)(=O)=O)cc1,56.2µM*,0.7%,?,-7.8%,12.2%,?
COCCN(C(=S)Nc1c(C)cccc1C)C(C)c1ccco1 (stereo not drawn),-12.1%,28.2%,5.7%[12.7 µM],-1.1%,-5.3%,-14.4%
Cc1ccc2c(C)c(C(=O)N(Cc3ccc(Cl)cc3)C3CCS(=O)(=O)C3)oc2c1 (stereo not drawn),-20.1%,25.5%,1.6%[59 µM],·,3.2%,-2.4%
COc1cccc(-n2c(SCc3cc(=O)oc4cc(O)c(O)cc34)nc3ccccc3c2=O)c1,35.5µM*,?,?,?,-6.8%,39.8µM*

# High-throughput results (PubChem BioAssay)
